TDP1 cell noCPT: qHTS for Inhibitors of human tyrosyl-DNA phosphodiesterase 1 (TDP1): qHTS in cells in absence of CPT. Potency, µM (series often up to 46.2 µM), for inactives: at the top dose activity change, negative = growth inhibition, actives largely listed as inhibitors. DT40 Tdp1-/- hTDP1 cells, no CPT, ATP luminescence, 48 h. hit rate 15% among 420,000; note: potency is the fitted concentration of half-maximal effect; nearly all actives have a fitted effect of over 55% in size
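DT40 Tdp1-/-;hTDP1 cells, no CPT (DMSO vehicle only), 400 cells/well; compounds pin-transferred; ≥48 hr, 37 °C; CellTiter-Glo 30 min RT dark, luminescence read.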
DT40 TDP1 CPT: DT40-hTDP1 cell growth loss with CPT | chicken DT40 Tdp1-/-;hTDP1 cells + 20 nM CPT, ATP luminescence, 48 h | Potency, µM (highest dose often 46.2 µM), inactives show at the highest dose activity change, negative = growth inhibition, hits mostly inhibitors | hit rate 12% among 420,000; note: potency is the fitted concentration of half-maximal effect; nearly all actives have a fitted effect of over 55% in size
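Cell growth measured by CellTiter-Glo luminescence after a minimum 48 h, 37 C compound exposure with 20 nM CPT in Tdp1-knockout DT40 cells stably expressing hTDP1, seeded 400/well; qHTS titration format.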
HT1080 IDH1KD tx: kills HT-1080 cells with IDH1 knockdown | HT-1080 IDH1 knockdown viability, ATP luminescence, 48 h | hit rate 2% among 360,000 | AID 686971 | Potency, µM (doses to about 46.1 µM), without a hit: top-dose activity, negative = toxicity, most hits filed as cytotoxic;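 note: potency is the fitted concentration of half-maximal effect; 0% = DMSO wells and -100% = cell-free medium wells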
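IDH1KD HT-1080 cells, 750/well, RPMI + 5% FBS; compound pinned after 2 h settling; 48 h, 37 °C; CellTiter-Glo luminescence; % activity normalised to DMSO and no-cell wells; curves fitted, classed by r2 and efficacy.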
HT1080-NT tox: kills 2HG-producing HT-1080-NT fibrosarcoma cells | HT-1080-NT fibrosarcoma viability, CellTiter-Glo ATP luminescence, 48 h | Potency, µM (top dose mostly 46.1 µM), for the others: top-dose activity, negative = less viability, actives largely listed as cytotoxic | hit rate 1.6% among 360,000 | AID 686970;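 note: NT is the 2HG producing partner of a matched IDH1 knockdown line; potency is the fitted concentration of half-maximal effect; 0% = DMSO-treated cells and -100% = media-only wells without cells; nearly all actives have a fitted effect of over 55% in size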
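Viability by CellTiter-Glo luminescence after 48 h compound exposure at 37C of HT-1080-NT cells (750/well, RPMI, 5% FBS). % activity scaled between DMSO wells and medium-only wells, then curve-fitted and categorized by curve class.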
IL-1B inflam inh: inhibitors of inflammasome signaling (IL-1 beta secretion) | THP-1 LPS/ATP IL-1B secretion, AlphaLISA, 16 h; hits give low values | activity change, % at 57.5 µM | hit rate 4.7% among 360,000; in the data active = activity change below about -50%; inconclusive = mostly about -30% to -49%
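Secreted IL-1B measured by AlphaLISA bead assay after 16 h compound exposure of THP-1 cells; compounds (final up to 57.5 uM) added 1 h before LPS (250 ng/mL) and ATP (1.25 mM) stimulation; lower signal means less secretion.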
* hit, by the source's call; [ ] = remark or other dose. This is a sample that favours compounds with a hit; in the whole collection about 19% have one here. Unless noted, calls come from the whole dose curve; as a rule, active = well fitted curve in the direction sought with a large enough effect; inconclusive = small, poorly fitted or top-dose-only effect, or another doubt; inactive = no such curve, though single readings can be large; an effect the other way counts as inactive or inconclusive. Unless noted, % is set by controls: 0 for no effect and ±100 for the full control effect.

What do the screens show for `CCOc1ccc(C2SCC(=O)Nc3c2c(=O)[nH]n3C2CCCCCC2)cc1` (stereo not drawn)?
TDP1 cell noCPT: inconclusive; DT40 TDP1 CPT: inconclusive; HT1080 IDH1KD tx: -10%; HT1080-NT tox: 5%; IL-1B inflam inh: -8

What do the screens show for `CC1=C(C)CC2(C(=O)NC(=S)NC2=O)C(C)C1` (stereo not drawn)?
TDP1 cell noCPT: -1%; DT40 TDP1 CPT: 4%; HT1080 IDH1KD tx: 14%; HT1080-NT tox: 11%; IL-1B inflam inh: 24

What do the screens show for `C=CCN(CC=C)Cc1c[nH]c2ccccc12`?
TDP1 cell noCPT: inconclusive; DT40 TDP1 CPT: 12µM*; HT1080 IDH1KD tx: -5%[9.24 µM]; HT1080-NT tox: -18%; IL-1B inflam inh: 40

How did CCn1c(O)c(C=NCc2cccs2)c(=O)[nH]c1=O do in these assays?
TDP1 cell noCPT: 29µM*; DT40 TDP1 CPT: inconclusive; HT1080 IDH1KD tx: 0%; HT1080-NT tox: 12%; IL-1B inflam inh: 16

How did O=C(NC1CCCCC1)N1Cc2ccccc2-n2nncc2C1 do in these assays?
TDP1 cell noCPT: -2%; DT40 TDP1 CPT: -9%; HT1080 IDH1KD tx: -2%; HT1080-NT tox: 2%; IL-1B inflam inh: 19

What do the screens show for `O=C1NC(=O)C(=Cc2ccc(N3CCOCC3)cc2)C(=O)N1`?
TDP1 cell noCPT: -21%; DT40 TDP1 CPT: -12%; HT1080 IDH1KD tx: 5%; HT1080-NT tox: 17%; IL-1B inflam inh: -12

What do the screens show for `Cc1sc2ncnc(N3CCN(S(=O)(=O)c4ccc(Br)cc4)CC3)c2c1C`?
TDP1 cell noCPT: 12µM*; DT40 TDP1 CPT: 13µM*; HT1080 IDH1KD tx: 10%; HT1080-NT tox: -4%; IL-1B inflam inh: -12

Results for CCCCCCn1c(O)c(C(C)=NC)c(=O)[nH]c1=O ?
TDP1 cell noCPT: -8%; DT40 TDP1 CPT: -2%; HT1080 IDH1KD tx: 5%; HT1080-NT tox: -2%; IL-1B inflam inh: -15

What do the screens show for `COC(=O)C1=C(c2cccc(OCc3ccccc3)c2)C[C@@H]2CC[C@H]1N2C(=O)NCCOc1ccccc1`?
TDP1 cell noCPT: 21µM*; DT40 TDP1 CPT: inconclusive; HT1080 IDH1KD tx: -12%; HT1080-NT tox: -7%; IL-1B inflam inh: -14

How did COC(=O)C1=C(c2ccc(OC(F)(F)F)cc2)C[C@@H]2CC[C@H]1N2C(=O)N1CCCCC1 do in these assays?
TDP1 cell noCPT: 2.1µM*; DT40 TDP1 CPT: 2.6µM*; HT1080 IDH1KD tx: -17%; HT1080-NT tox: inconclusive; IL-1B inflam inh: -4

What do the screens show for `CCOP(=S)(OCC)SCC(=O)NC(C(=O)O)C(C)C` (stereo not drawn)?
TDP1 cell noCPT: 3%; DT40 TDP1 CPT: 4%; HT1080 IDH1KD tx: 9%; HT1080-NT tox: 17%; IL-1B inflam inh: 43

How did C[C@]12CC[C@H](O)CC1=CC(=O)C1C2CC[C@]2(C)C(=O)CCC12 (stereo partly drawn) do in these assays?
TDP1 cell noCPT: -3%; DT40 TDP1 CPT: -7%; HT1080 IDH1KD tx: 8%; HT1080-NT tox: 5%; IL-1B inflam inh: -7

Results for COC(=O)C1=C(c2cccc(OC)c2OC)C[C@@H]2CC[C@H]1N2C(=O)NCc1ccc(F)cc1 ?
TDP1 cell noCPT: -16%; DT40 TDP1 CPT: -26%; HT1080 IDH1KD tx: 4%; HT1080-NT tox: 0%; IL-1B inflam inh: 3

How did Nc1ccc([N+](=O)[O-])cc1O do in these assays?
TDP1 cell noCPT: 22µM*; DT40 TDP1 CPT: 24µM*

What do the screens show for `Cc1ccc2nc(N3CCN(C)CC3)[nH]c2c1`?
TDP1 cell noCPT: 1%; DT40 TDP1 CPT: -18%; HT1080 IDH1KD tx: -5%; HT1080-NT tox: -1%; IL-1B inflam inh: -1

Results for C=CCn1c(O)c(C(CC)=Nc2cccc(C(F)(F)F)c2)c(=O)[nH]c1=O ?
TDP1 cell noCPT: 10%; DT40 TDP1 CPT: 17%; HT1080 IDH1KD tx: 3%; HT1080-NT tox: -1%; IL-1B inflam inh: 17

Results for COC(=O)C1=C(c2ccc(F)cc2F)C[C@@H]2CC[C@H]1N2C(=O)NCC1CC1 ?
TDP1 cell noCPT: inconclusive; DT40 TDP1 CPT: -4%; HT1080 IDH1KD tx: 10%; HT1080-NT tox: 9%; IL-1B inflam inh: 8

What do the screens show for `CC[N+](CC)(CC)CCOC(=O)C(C1CCCC1)C1CCCC1`?
TDP1 cell noCPT: 11µM*; DT40 TDP1 CPT: inconclusive

How did N#Cc1c(Br)n(C2OC(CO)C(O)C2O)c2ncnc(N)c12 (stereo not drawn) do in these assays?
TDP1 cell noCPT: 1.2µM*; DT40 TDP1 CPT: 1.5µM*; HT1080 IDH1KD tx: 3.3µM*; HT1080-NT tox: 7.3µM*; IL-1B inflam inh: -69*

How did Cc1cc(O)c2c(c1)OC(C)(C)C1=C2CC(C)CC1 (stereo not drawn) do in these assays?
TDP1 cell noCPT: -18%; DT40 TDP1 CPT: inconclusive; HT1080 IDH1KD tx: 2%; HT1080-NT tox: -5%; IL-1B inflam inh: 53

Results for N#Cc1ccc2nc(-c3ccc(CN4CCC(n5c(=O)[nH]c6ccccc65)CC4)cc3)c(-c3ccccc3)nc2c1 ?
TDP1 cell noCPT: 9.2µM*; DT40 TDP1 CPT: 5.8µM*; HT1080 IDH1KD tx: inconclusive; HT1080-NT tox: inconclusive; IL-1B inflam inh: -66*

Results for CCn1c(C)nc2cc(S(=O)(=O)Nc3ccc(C)cc3)ccc21 ?
TDP1 cell noCPT: inconclusive; DT40 TDP1 CPT: inconclusive; HT1080 IDH1KD tx: 2%; HT1080-NT tox: 7%; IL-1B inflam inh: 27

Results for CCn1c(=O)cc(OCC(=O)N2CCN(Cc3ccc4c(c3)OCO4)CC2)c2ccccc21 ?
TDP1 cell noCPT: 11%; DT40 TDP1 CPT: -3%; HT1080 IDH1KD tx: 7%; HT1080-NT tox: 3%; IL-1B inflam inh: 3

What do the screens show for `Cc1ccccc1NC(=O)CSc1nc2ccccc2c2nc(CCn3c(C)nc4ccccc43)nn12`?
TDP1 cell noCPT: 18µM*; DT40 TDP1 CPT: 15µM*

Results for COc1cccc2c1C(=O)c1c(O)c3c(c(O)c1C2=O)C[C@@](O)(C(=O)CO)C[C@@H]3O[C@H]1C[C@H](N)[C@H](O[C@@H]2CCCCO2)[C@H](C)O1 ?
TDP1 cell noCPT: 0.34µM*; DT40 TDP1 CPT: 0.19µM*

Results for COc1ccc(NC(=O)N2CCN(c3nc(-c4cccc(OC)c4)cs3)CC2)cc1 ?
TDP1 cell noCPT: 18µM*; DT40 TDP1 CPT: 23µM*; HT1080 IDH1KD tx: inconclusive; HT1080-NT tox: -10%; IL-1B inflam inh: -93*

Results for COc1ccc2c(c1O)-c1c(OC)c(OC)cc3c1[C@@H](C2)N(C)CC3 ?
TDP1 cell noCPT: -4%; DT40 TDP1 CPT: -17%

What do the screens show for `CCOC(=O)C1(c2ccccc2)CCN(CCC(C#N)(c2ccccc2)c2ccccc2)CC1`?
TDP1 cell noCPT: 6.5µM*; DT40 TDP1 CPT: 13µM*; HT1080 IDH1KD tx: inconclusive; HT1080-NT tox: -30%; IL-1B inflam inh: -29

Results for CS(=O)(=O)c1ccc(C(=O)C2C(=O)CCCC2=O)c([N+](=O)[O-])c1 ?
TDP1 cell noCPT: inconclusive; DT40 TDP1 CPT: -30%[92.5 µM]
